Source: PubChem
D1 mod = allosterically modulates the human D1 dopamine receptor | P21728 | HEK293 D1, CRE-luciferase, dopamine EC30 potentiation; actives deviate in either direction | B-score at 10 µM | 5.9% of 58,000 active;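 active means luminescence count or its row- and column-corrected plate score outside the 99.7% band of the plate's sample wells, on either side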
CYP2C9 act = increases human cytochrome P450 2C9 activity; P11712; 1.4% of 96,000 active; activation factor at 5 µM; recombinant CYP2C9, luciferin-H conversion, luminescence; active compounds read high; factor 1 = untreated enzyme, 0 = blocked; AID 1024;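 active means activation factor of 2 or more for CYP2C9 at a 5 µM dose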
Target sequence (P11712 whole entry, looked up): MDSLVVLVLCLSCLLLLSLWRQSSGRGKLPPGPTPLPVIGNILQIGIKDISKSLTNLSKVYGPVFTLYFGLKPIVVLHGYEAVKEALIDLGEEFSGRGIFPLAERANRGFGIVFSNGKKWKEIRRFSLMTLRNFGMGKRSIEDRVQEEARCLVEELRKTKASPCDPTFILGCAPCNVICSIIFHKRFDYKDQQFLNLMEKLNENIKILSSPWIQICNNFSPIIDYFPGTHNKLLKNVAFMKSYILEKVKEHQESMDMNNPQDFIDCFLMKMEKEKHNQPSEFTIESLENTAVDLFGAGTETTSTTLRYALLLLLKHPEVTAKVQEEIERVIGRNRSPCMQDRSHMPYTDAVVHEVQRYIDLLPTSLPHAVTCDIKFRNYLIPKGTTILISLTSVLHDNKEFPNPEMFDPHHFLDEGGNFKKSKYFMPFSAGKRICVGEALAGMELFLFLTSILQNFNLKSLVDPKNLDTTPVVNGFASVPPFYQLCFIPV
CYP2C19 act = increases human CYP2C19 enzyme activity; recombinant CYP2C19, luciferin-H EGE luminescence; active compounds read high; 0 = fully inhibited enzyme, 1 = untreated enzyme; activation factor at 5 µM; 96,000 tested, under 10 active; AID 1025;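 active means activation factor of at least 2 at 5 µM in the primary screen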
hDAT+cocaine = changed human dopamine transporter uptake under cocaine IC80; Q01959; B-score at 10 µM; LLC-PK1 hDAT cells, [14C]-dopamine uptake with cocaine IC80; actives deviate in either direction; 1.3% of 110,000 active; AID 449768;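 active means Z score or B-score, a plate-position-corrected score, falls beyond the plate's 99.7% confidence bounds, in either direction; inactive means both scores lie inside the 99.7% bounds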
CYP2C19 inh = human CYP2C19 inhibition; P33261; CYP2C19 Supersomes, luciferin-H EGE luminescence, 30 min; inhibition, % at 5 µM; 21% of 96,000 active; AID 778;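 active means CYP2C19 inhibition above a set limit at 5 µM in the primary screen, cut at about 50% in these data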
CYP2C9 inh = inhibitors of human CYP2C9; 20% of 96,000 active; AID 777; CYP2C9 Supersomes, luciferin-H conversion, luminescence; inhibition, % at 5 µM; P11712;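 active means blocking of liver enzyme CYP2C9 beyond about 50% at 5 µM, limit read from the data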
A number is an active result; – = inactive; · = not tested or not shown. In the library only some 28% were active in any assay of this set; here they are far more common.

SMILES | D1 mod | CYP2C9 act | CYP2C19 act | hDAT+cocaine | CYP2C19 inh | CYP2C9 inh
Cc1csc(N(C)C(=O)CSc2nnc(COc3cccc4ccccc34)o2)n1 | · | – | – | – | – | –
COc1cc(C)nc(NC(=O)COc2ccc(Cl)cc2C)n1 | – | – | – | – | – | –
CC1(c2nnc(-c3cccc(Cl)c3)o2)CC(c2ccc(C#N)cc2)=NO1 (configuration not stated) | · | · | · | – | · | ·
CCOC(=O)C(C(=O)NCc1cccc(OC)c1)c1ncc(C(F)(F)F)cc1Cl (configuration not stated) | · | – | – | – | – | –
COc1ccc(OC)c(NC(=O)CSc2nnc(Cn3c(=O)sc4ccccc43)n2C)c1 | · | · | · | – | · | ·
CCn1c(SCC(=O)N2CCCc3ccccc32)nc2ccccc2c1=O | – | – | – | 3.1 | 69 | 97
CCCCCC(=O)NC(NC(=S)NC1CCS(=O)(=O)C1)C(Cl)(Cl)Cl (configuration not stated) | · | · | · | -3 | · | ·
FC(F)(F)c1cc(-c2ccccc2)nc(NCC2CCCO2)n1 (configuration not stated) | · | – | – | – | – | –
C=CCc1cccc2cc(C(=O)NC(C)(C)C)c(=O)oc12 | – | – | – | – | 64.7 | 55.3
CCC(=O)N/C=C/n1cnc2cc(C(F)(F)F)ccc21 | – | – | – | – | 80 | –
C=CCNC(=O)c1ccc2c(c1)nnn2C | · | – | – | – | – | –
O=C(/C=C\NCC(=O)c1ccccc1)c1ccc(F)cc1 | · | – | – | – | 56.4 | –
CCOc1ccc(N(CC(=O)NC2CCCC2)C(=O)CSc2nnc(COc3ccccc3)o2)cc1 | · | – | – | – | – | 58
Cn1c(Cn2c(=O)sc3ccccc32)nnc1SCC(=O)Nc1cccc(F)c1 | – | · | · | – | · | ·
COc1cc(OC)c(C#N)c(S(=O)(=O)Cc2ccccc2)c1 | · | – | – | – | 96 | –
Cc1ccc(O)c(C(=O)c2cc(C#N)c(=O)n(CC3CCCO3)c2)c1 (configuration not stated) | – | – | – | – | 66.0 | –
COc1ccc(-c2nnc3n2N=C(C)CS3)cc1OC | – | – | – | – | – | –
CCOc1cc(S(=O)(=O)N2CCCCCC2)ccc1F | · | – | – | – | 87 | –
COC(=O)c1ccccc1NC(=O)c1ccc(COc2ccc(C)c(C)c2)o1 | · | – | – | – | 52.5 | –
CCOC(=O)CNC(=O)CSc1nc(NCc2ccccc2)nc(N(C)C)n1 | – | – | – | – | 53 | –
CC1(C)CC(=O)C2=C(C1)N(c1ccc(F)cc1)C(=O)CC2c1ccccc1 (configuration not stated) | · | – | – | – | 76 | –
CNC(=O)c1nc(C)c(C2(C)CC(c3cccc([N+](=O)[O-])c3)=NO2)s1 (configuration not stated) | · | · | · | – | · | ·
Cc1nc2c(C#N)c(C)[nH]n2c(=O)c1Cc1ccccc1 | · | – | – | – | – | 63
Nc1c(C(=O)NCc2ccc3c(c2)OCO3)nnn1-c1ccc(OC(F)(F)F)cc1 | · | – | – | – | – | –
COc1ccc(-c2c(C)nn3c(N4CCC(C(=O)NCCN(C)C)CC4)cc(C)nc23)cc1OC | – | – | – | – | – | –
SMILES | D1 mod | CYP2C9 act | CYP2C19 act | hDAT+cocaine | CYP2C19 inh | CYP2C9 inh
Cc1ccc(N=Cc2sc(O)c3ccccc23)c(C)c1 | · | – | – | – | – | 63
CCc1nc(N)c(C#N)c(-c2cccn2C)c1C | – | · | · | – | · | ·
O=C(CN1CCN(S(=O)(=O)c2ccc(Br)cc2)CC1)Nc1ccc2c(c1)OCO2 | · | – | – | – | 80.8 | 62.7
Cn1c(=O)[nH]c(=O)c2c1nc(NCCCn1ccnc1)n2Cc1ccccc1 | – | – | – | – | 79.6 | 96.1
O=C(COC(=O)c1cccnc1)Nc1ccccc1 | · | · | · | – | · | ·
FC(F)(F)c1nnc2ccc(N3CCCC3)nn12 | · | – | – | – | – | –
OC[C@@H](O)[C@@H](O[C@@H]1O[C@H](CO)[C@H](O)[C@H](O)[C@H]1O)[C@H](O)[C@@H](O)CO | · | · | · | – | · | ·
CC1(C)CCN(Cc2ccccc2)C1CC#N (configuration not stated) | · | – | – | – | 59.7 | –
Cc1ccc(C)c2nc(N3CCCC3)c(C#N)cc12 | – | – | – | – | – | –
Cc1cc(O)c(C(C[N+](=O)[O-])c2ccc(Cl)cc2)c(=O)o1 (configuration not stated) | · | – | – | – | – | 84
Nc1c(-c2ccc(Cl)cc2)cnn1-c1cccc([N+](=O)[O-])c1 | · | – | – | -3 | – | –
Cc1c(C(=O)NCc2ccco2)oc2ccc(S(=O)(=O)N3CCC4(CC3)OCCO4)cc12 | · | – | – | – | – | –
COc1ccc(C2C3=C(CCCC3=O)Nc3nc(SCc4ccc(C(=O)O)cc4)nn32)cc1OC (configuration not stated) | · | – | – | – | – | –
NC(=O)C1CCN(C(=O)c2ccc(Oc3ccccc3)cc2)CC1 | · | – | – | – | – | 56
O=C(O)c1cc2ccccc2n1-c1ccccc1 | · | – | – | – | – | 54
Cc1onc(-c2c(Cl)cccc2Cl)c1C(=O)n1nnc2ccccc21 | · | – | – | – | – | –
CCc1cccc(NS(=O)(=O)c2ccc3c(c2)oc(=O)n3C)c1 | · | – | – | · | 70 | –
CC1=C(C#N)C(c2cccnc2)C2=C(CC(c3ccc(Cl)cc3)CC2=O)N1 (configuration not stated) | · | – | – | – | 92 | 73
Cc1sc(NC(=O)C2CC=CCC2C(=O)O)c(C(=O)OC(C)C)c1C (configuration not stated) | · | – | – | – | – | 54
O=S(=O)(NCc1ccc(F)cc1)c1cccc(S(=O)(=O)N2CCOCC2)c1 | · | – | – | – | – | –
O=C(NCCCn1ccnc1)c1csc2ccccc12 | – | – | – | – | 87 | 87
COc1ccc(-c2[nH]ncc2/C=N\NS(=O)(=O)c2ccc(Cl)cc2)cc1 | · | – | – | – | 90 | 68
Cc1nnsc1NC(=O)OCc1ccc(C(C)(C)C)cc1 | · | – | – | – | – | –
CCOc1cc(S(=O)(=O)N2CC=C(c3ccc(F)cc3)CC2)c(OCC)cc1-n1cnnn1 | – | – | – | – | – | 93
O=S1(=O)CCN2C(=N1)Sc1c2ccc2c1CCCC2 | – | – | – | – | 70 | –
